# From PubChem
# APOBEC3G inh = inhibitors of human APOBEC3G DNA deaminase; Q9HC16; recombinant A3G, ssDNA deamination FAM/TAMRA fluorescence; inhibition, % at 20 µM; 330,000 tested, 0.28% active; AID 493012;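 active means inhibition of at least 40% at 20 µM, with no more than 30% in the related APOBEC3A deaminase screen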;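 further: plate controls were DMSO wells with A3G for no effect and wells lacking A3G enzyme for full effect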
# rCAG binder = r(CAG) repeat RNA binding; 370,000 tested, 1.3% active; inhibition, % at 3 µM; AID 651821; TO-PRO-1 dye displacement fluorescence;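 active means inhibition above the plate cutoff, the mean of all test compounds on that plate plus 3 SD, cut at about 35% in these data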;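 further: 0% = DMSO alone and 100% = 100 µM mitoxantrone as full dye displacement; higher means more dye released from RNA so lower well fluorescence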
# ALR H2O2 inh = blocks human ALR sulfhydryl oxidase activity. P55789. purified ALR, DTT oxidation, H2O2 HRP-luminol luminescence. inhibition, % (concentration not given with the values). 290,000 tested, 3.8% active;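 active means mean replicate inhibition above about 79%, with every replicate also reaching it, limit read from the data; inconclusive means only one of the two criteria met; inactive means mean below limit and not every replicate reaching it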
# Target sequence (P55789 whole entry, looked up): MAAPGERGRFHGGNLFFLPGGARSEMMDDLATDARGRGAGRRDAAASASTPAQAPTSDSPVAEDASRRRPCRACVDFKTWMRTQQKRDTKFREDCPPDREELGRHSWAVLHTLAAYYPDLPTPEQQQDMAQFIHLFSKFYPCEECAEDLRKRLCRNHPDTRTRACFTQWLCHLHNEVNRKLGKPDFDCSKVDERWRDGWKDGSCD
# aDG glyco up = alpha-DG glycosylation activation | Pro5-aDG cells, alpha-DG glycosylation AlphaScreen (IIH6); 0% Pro5, 100% B10-LARGE cell signal | activation, % at 10 µM | 360,000 tested, 0.22% active | AID 624168;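 active means activation of at least 8% versus controls, or a plate z-score of at least 8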;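 further: Pro5 are CHO cells carrying HIG-tagged alpha-DG that lacks glycosylation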
# PHOSPHO1 block = inhibitors of human PHOSPHO1 phosphatase; 290,000 tested, 1.1% active; inhibition, % at 13.3 µM; recombinant PHOSPHO1, absorbance phosphatase assay; Q8TCT1; AID 1565; in the data active means inhibition above about 60%
# Target sequence (Q8TCT1 whole entry, looked up): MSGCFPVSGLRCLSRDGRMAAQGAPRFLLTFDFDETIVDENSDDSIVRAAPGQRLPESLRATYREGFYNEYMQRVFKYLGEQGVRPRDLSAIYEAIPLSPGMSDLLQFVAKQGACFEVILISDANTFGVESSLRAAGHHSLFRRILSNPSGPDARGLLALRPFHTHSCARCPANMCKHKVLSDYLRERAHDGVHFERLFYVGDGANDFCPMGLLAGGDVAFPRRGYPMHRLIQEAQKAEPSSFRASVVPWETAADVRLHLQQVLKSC
# APOBEC3A inh = human APOBEC3A DNA deaminase inhibition. recombinant A3A, FAM/TAMRA ssDNA deamination fluorescence. inhibition, % at 20 µM. 330,000 tested, 0.41% active. AID 493011;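 active means at least 40% inhibition at 20 µM here, with at most 30% in a related deaminase screen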;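 further: plate controls were A3A with DMSO for no effect and wells lacking A3A enzyme for full effect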
# rCAG bind conf = r(CAG) RNA repeat binding, confirmation; shares compounds with rCAG binder; TO-PRO-1 dye displacement fluorescence; inhibition, % at 3 µM; 4,300 tested, 70% active;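 active means inhibition above a per-plate cutoff, the mean inhibition of sample wells plus 3 SD, cut at about 35% in these data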;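 further: loss of TO-PRO-1 fluorescence as compound displaces dye from 1x1 AA loop RNA; 0% = DMSO only wells and 100% = 100 µM mitoxantrone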
# DNA CAG counter = counter-screen for rCAG RNA binders: DNA CAG dye complex inhibitors | AID 652068 | 4,300 tested, 94% active | d(CAG) DNA oligo TO-PRO-1 dye displacement, fluorescence | inhibition, % at 3 µM | shares compounds with rCAG binder;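 active means inhibition above its plate's cutoff, the mean test-well inhibition plus 3 SD, cut at about 4.8% in these data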;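 further: 0% = DNA dye mix with DMSO and 100% = 100 µM mitoxantrone; hits displace the dye from DNA and so lower well fluorescence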
# An asterisk follows results filed as active; ? = inconclusive; . = not tested or not shown. A selection: hits, their analogues and other compounds. The true share with any hit is near 5.4%.
SMILES,APOBEC3G inh,rCAG binder,ALR H2O2 inh,aDG glyco up,PHOSPHO1 block,APOBEC3A inh,rCAG bind conf,DNA CAG counter
O=C(O)c1[nH]c2ccc(Cl)cc2c1CC(=O)N1CCN(c2ccccc2)CC1,-9,41*,40,1,6,-7,42*,12*
O=C(Nc1cc(S(=O)(=O)N2CCCCC2)ccc1O)c1ccccc1NS(=O)(=O)c1ccc(F)cc1,-5,85*,16,0,6,-1,87*,57*
C=CC[C@@H]1NN2C(=O)[C@@H](CCc3ccccc3)[C@@H]3c4ccccc4C=NN3[C@@H]2c2ccccc21,.,7,.,.,.,.,.,.
COc1ccccc1-n1c(SCC(=O)Nc2ccccc2C)nc(O)cc1=O,3,40*,10,0,-16,4,7,5.9*
O=C(Nc1cc(S(=O)(=O)Nc2ccccc2Cl)ccc1O)c1cc2c(s1)CCCC2,-2,48*,.,0,28,1,67*,26*
O=[N+]([O-])c1ccc(CNc2cccc(F)c2)s1,-6,0,-1,0,30,2,.,.
CC(/C=C1\SC(=S)N(CCCC(=O)Nc2ccc(C(=O)O)cc2)C1=O)=C\c1ccccc1,-9,74*,19,0,16,-4,85*,53*
O=C(O)c1ccccc1NS(=O)(=O)c1ccc(N/N=C/c2ccc(O)c(O)c2)c([N+](=O)[O-])c1,.,92*,.,0,.,.,91*,70*
COc1cc(C2c3sc(=O)[nH]c3SC3C(=O)N(c4ccc(Br)cc4)C(=O)C32)ccc1O (configuration not stated),-1,38*,59,0,8,0,23,8.2*
S=c1[nH]nc(-c2cc(-c3ccccc3)n[nH]2)n1/N=C/C=C/c1ccco1,51,41*,-58,0,23,40,51*,24*
C=C(C)Cn1c2ccc(NC(=O)NCc3ccccc3)cc2c(=O)n1C,.,1,.,0,.,.,.,.
CCOC(=O)c1sc2nc(C)nc(NCCc3ccccn3)c2c1C,-15,0,-1,2,2,-3,.,.
Cc1cccc(-c2cccc3c4c([nH]c23)[C@@H]2C[C@H](N(C)C(=O)c3ccccc3C)[C@H]([C@H](C)O)C(=O)N2CC4)c1,.,8,.,.,.,.,.,.
O=C(CSc1ccc(Cl)cc1)NC1=NN(c2ccccc2)C(=O)C1,-5,55*,-11,0,23,-4,27,10*
Cc1cccc(NC(=O)CN2C(=O)N/C(=C\c3ccc(-c4cccc(C(=O)O)c4)o3)C2=O)c1,8,69*,5,0,37,25,73*,37*
CCOC(=O)c1c(-c2ccc(-c3ccccc3)cc2)csc1NC(=O)C1C2CCC(O2)C1C(=O)O (configuration not stated),-5,51*,96*,0,-19,-2,67*,27*
CCCOC(=O)c1ccc(Oc2c(-c3ccc(OCC)cc3O)n[nH]c2C)cc1,-9,11,1,0,-51,-4,.,.
CCCCOc1ccc(C(=O)Nc2ccc(S(=O)(=O)Nc3onc(C)c3C)cc2)cc1,-4,77*,1,0,23,-2,53*,21*
Cc1cc(=O)[nH]c2cc(O)ccc12,-3,-4,28,0,-2,-4,.,.
O=C(CSc1nnc(COc2ccccc2)n1Cc1ccco1)Nc1ccc(OCc2ccccc2)cc1,.,7,.,.,.,.,.,.
COc1cc(C#Cc2c(-c3cncn3C)n(C)c3ccc(-c4ccc(OC)c(OC)c4)cc23)cc(OC)c1,0,12,-6,4,.,1,.,.
Cc1ccc(NC(=O)Nc2cccc(Cl)c2)c(C(=O)O)c1,-1,47*,51,0,53,3,21,3
CCN(CC)S(=O)(=O)c1cccc(C(=O)N/N=C/c2ccc(O)c(O)c2O)c1,.,53*,98*,0,2,.,55*,24*
O=C(O)C1CC=CCC1C(=O)Nc1ccc(S(=O)(=O)N2CCCc3ccccc32)cc1 (configuration not stated),-5,36*,.,0,11,-2,37*,9.1*
C[C@H](O)[C@@H]1CN2CCc3ccc(-c4ccc5c(c4)OCO5)cc3[C@@H]2C[C@@H]1N(C)C(=O)c1ccco1,.,3,.,.,.,.,.,.
CCOC(=O)/C(C#N)=C(C)/C=C1\Sc2ccccc2N1CC,-3,0,1,-1,1,-2,.,.
